# Assay results taken from PubChem BioAssay.
# The source made the active and inactive calls.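 Rule for the calls, unless noted: active = inhibition at or above 50% at 10 µM; inactive = inhibition below 50%.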
# Key:
# [1] = inhibitors of TNFa-induced NFkB p65 translocation, primary screen, imaging, HUVEC, MLSMR starter and 10KST1 sets (AID 438;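 active = inhibition above 20% together with a positive visual image hit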;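 note: compound added about 3h40 before a 20 min TNFalpha stimulation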;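 for inhibition: signal is the nuclear over cytoplasmic p65 intensity ratio per well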); conditions: HUVEC TNFa-induced p65 nuclear translocation; cell count: measured here: nuclei count (cytotoxicity indicator), at 2.08 µM; inhibition: at 2 µM, stronger effect = higher value, 0% TNFa-plus-vehicle, 100% no-TNFa wells
# [2] = reduction of polyQ htt aggregates in cells – imaging, exon1htt(103Q)mCFP cells, high-content imaging, primary screen (AID 483;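 active = visual image review flags a hit and inhibition of aggregation exceeds 20%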;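 note: compound exposure lasted 3 days before fixation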;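 for nuclei count: percent of the per-plate median nuclei count of sample wells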); conditions: exon1htt(103Q)mCFP cell line, aggregate imaging, at 2 µM; inhibition of aggregation: stronger effect = higher value; nuclei count: measured here: cell count, toxicity
# [3] = endothelial E-selectin expression blockers – imaging, HUVEC, immunofluorescence, MLSMR starter and 10KST1 sets, primary screen (AID 487;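 active = visually confirmed hit in the image check and inhibition above 20%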;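 for inhibition: signal is fraction of cell area covered by stained E-selectin grains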;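 for nuclei count: 100% = median nuclei count of all wells on the same plate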); conditions: HUVEC TNFalpha-induced E-selectin immunofluorescence imaging, at 2 µM; inhibition: stronger effect = higher value; nuclei count: measured here: cell number, toxicity
# [4] = molecular target: Voltage-gated potassium channel subunit beta-2 (Rattus norvegicus) (UniProt P62483); assay: inhibitors of rat Kvbeta2 reductase activity – biochemical, NADPH fluorescence, primary screen (AID 622;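 active = fluorescence slope higher than the sample average by over 3 SD, cut at about -0.22 in these data, passing the limit was not always enough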;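 note: slope of raw intensity against log time taken from 70 to 1610 s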); conditions: recombinant KvBeta, 4-cyanobenzaldehyde reduction, at 10 µM, stronger effect = higher value
# Voltage-gated potassium channel subunit beta-2 (Rattus norvegicus), sequence (P62483 whole entry, looked up): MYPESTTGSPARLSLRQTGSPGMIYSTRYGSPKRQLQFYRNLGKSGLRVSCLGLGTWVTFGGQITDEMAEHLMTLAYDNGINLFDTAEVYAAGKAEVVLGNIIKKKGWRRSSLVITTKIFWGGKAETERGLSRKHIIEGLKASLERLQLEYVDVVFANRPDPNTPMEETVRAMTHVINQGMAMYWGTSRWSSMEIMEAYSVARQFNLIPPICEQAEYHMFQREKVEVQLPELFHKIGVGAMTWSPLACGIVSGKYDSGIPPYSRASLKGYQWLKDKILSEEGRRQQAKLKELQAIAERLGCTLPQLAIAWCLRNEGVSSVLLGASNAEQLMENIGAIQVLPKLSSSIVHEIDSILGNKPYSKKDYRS
# [5] = molecular target: Voltage-gated potassium channel subunit beta-2 (Rattus norvegicus) (UniProt P62483); assay: enhancers of rat Kvbeta2 NADPH turnover – biochemical, NADPH fluorescence, primary screen (AID 623;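 active = NADPH fluorescence slope more negative than the mean of all samples by about 3 SD, 99.7% confidence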;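 note: fluorescence intensity change per second fitted from 20 to 320 s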); conditions: Recombinant KvBeta, NADPH fluorescence decrease slope, 10 min; at 10 µM; stronger effect = lower value
# [6] = molecular target: Alpha-2C adrenergic receptor (Homo sapiens) (UniProt P18825); assay: compounds altering alpha2C-coupled GIRK flux – cell-based, HEK293 alpha2C/GIRK1/2, thallium flux, primary screen (AID 624;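 active = fluorescence slope after compound addition differing from the mean of all screened samples at 99.7% confidence, in either direction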;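 note: slope of fluorescence ratio to pre-addition baseline per second over 15 to 24 s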); conditions: thallium flux BTC fluorescence, at 10 µM, actives lie on both sides
# Alpha-2C adrenergic receptor (Homo sapiens), sequence (P18825 whole entry, looked up): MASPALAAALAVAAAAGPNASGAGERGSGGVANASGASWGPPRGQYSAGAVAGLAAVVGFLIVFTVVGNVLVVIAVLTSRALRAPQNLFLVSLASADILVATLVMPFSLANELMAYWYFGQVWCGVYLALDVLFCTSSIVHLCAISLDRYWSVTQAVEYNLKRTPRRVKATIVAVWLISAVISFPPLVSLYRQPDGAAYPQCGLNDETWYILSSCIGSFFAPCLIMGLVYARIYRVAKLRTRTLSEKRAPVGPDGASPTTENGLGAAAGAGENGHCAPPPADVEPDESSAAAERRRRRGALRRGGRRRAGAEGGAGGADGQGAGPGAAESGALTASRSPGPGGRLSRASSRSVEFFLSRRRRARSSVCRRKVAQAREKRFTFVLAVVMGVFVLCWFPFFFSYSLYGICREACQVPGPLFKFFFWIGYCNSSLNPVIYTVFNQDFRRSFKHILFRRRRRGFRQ
# [7] = blockers of RIG-like receptor reporter activation – cell-based, Sendai virus stimulus, luciferase, 10K MLSCN set, TLR/RLR signaling modifier project, primary screen (AID 602276); conditions: HEK293 RL24 IRF3 luciferase reporter, at 10 µM, stronger effect = higher value;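 note: firefly luciferase from ISG56 promoter only with Renilla not read in this screen; 0% = Sendai virus plus DMSO and 100% = medium plus DMSO without virus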
# [8] = TLR3 IRF3 reporter activation blockers – cell-based, poly I:C stimulus, luciferase, 10K MLSCN set, primary screen (AID 602277;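 active = inhibition of the reporter signal at or above 50%; inactive = inhibition below 50%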); conditions: HEK293-TLR3 RL24 IRF3 luciferase reporter, at 10 µM, stronger effect = higher value
smiles,measurement,setting,value
COc1ccc(NS(=O)(=O)c2coc(C(N)=O)c2)cc1Cl,cell count,[1],734
same,inhibition,[1],-6.3% (inactive)
same,inhibition of aggregation,[2],24% (inactive)
same,nuclei count,[2],86.4%
same,inhibition,[3],-27.2% (inactive)
same,nuclei count,[3],116%
same,fluorescence slope,[4],-0.605 (inactive)
same,NADPH fluorescence slope,[5],1.2e-05 (inactive)
same,slope,[6],0.00632 (inactive)
same,inhibition,[7],6.28% (inactive)
same,inhibition,[8],29.4% (inactive)
COc1ccc(NC(=O)c2cnc3n(c2=O)CCS3)cc1OC,cell count,[1],484
same,inhibition,[1],-3.4% (inactive)
same,inhibition of aggregation,[2],-15% (inactive)
same,nuclei count,[2],92.4%
same,inhibition,[3],-9.5% (inactive)
same,nuclei count,[3],98.8%
same,fluorescence slope,[4],-0.515 (inactive)
same,NADPH fluorescence slope,[5],-3.9e-05 (inactive)
same,slope,[6],0.00659 (inactive)
same,inhibition,[7],-2.41% (inactive)
same,inhibition,[8],-20.9% (inactive)
CON(C)c1nc(Oc2ccc(=O)[nH]n2)nc(N(C)C)n1,cell count,[1],678
same,inhibition,[1],-6.2% (inactive)
same,inhibition of aggregation,[2],-9.5% (inactive)
same,nuclei count,[2],85.9%
same,inhibition,[3],-48.5% (inactive)
same,nuclei count,[3],101%
same,fluorescence slope,[4],-0.351 (inactive)
same,NADPH fluorescence slope,[5],1.4e-05 (inactive)
same,slope,[6],0.00477 (inactive)
same,inhibition,[7],16.3% (inactive)
same,inhibition,[8],19.3% (inactive)
COC1CCCCC1NS(=O)(=O)c1ccccc1 (centres undefined),cell count,[1],317
same,inhibition,[1],1.4% (inactive)
same,inhibition of aggregation,[2],12.2% (inactive)
same,nuclei count,[2],113%
same,inhibition,[3],19.4% (inactive)
same,nuclei count,[3],114%
same,fluorescence slope,[4],-0.312 (inactive)
same,NADPH fluorescence slope,[5],-3.1e-06 (inactive)
same,slope,[6],0.00597 (inactive)
same,inhibition,[7],11.1% (inactive)
same,inhibition,[8],27.4% (inactive)
COC(=O)c1ccnc(/C=N/O)c1,cell count,[1],715
same,inhibition,[1],-2% (inactive)
same,inhibition of aggregation,[2],-19.8% (inactive)
same,nuclei count,[2],112%
same,inhibition,[3],11.2% (inactive)
same,nuclei count,[3],108%
same,fluorescence slope,[4],-0.578 (inactive)
same,NADPH fluorescence slope,[5],-2e-05 (inactive)
same,slope,[6],0.00558 (inactive)
same,inhibition,[7],15.5% (inactive)
same,inhibition,[8],19.8% (inactive)
CCC(C(=O)NC1CCCC1)N(Cc1ccco1)C(=O)Cn1nnc(-c2ccc(C)cc2)n1 (centres undefined),cell count,[1],478
same,inhibition,[1],1.7% (inactive)
same,inhibition of aggregation,[2],10.6% (inactive)
same,nuclei count,[2],114%
same,inhibition,[3],-150% (inactive)
same,nuclei count,[3],112%
same,fluorescence slope,[4],-0.617 (inactive)
same,NADPH fluorescence slope,[5],-1.6e-05 (inactive)
same,slope,[6],0.0026 (inactive)
same,inhibition,[7],10.8% (inactive)
same,inhibition,[8],-7.83% (inactive)
CCC(C)(C)n1nnnc1C(c1ccc(OC)c(OC)c1)N1CCN(c2ccccc2)CC1 (centres undefined),cell count,[1],252
same,inhibition,[1],10.9% (inactive)
same,inhibition of aggregation,[2],0.9% (inactive)
same,nuclei count,[2],80.9%
same,inhibition,[3],1.7% (inactive)
same,nuclei count,[3],94.4%
same,fluorescence slope,[4],-0.473 (inactive)
same,NADPH fluorescence slope,[5],-0.000151 (inactive)
same,slope,[6],0.0062 (inactive)
same,inhibition,[7],18.8% (inactive)
same,inhibition,[8],39.6% (inactive)
COc1ccc(OC)c(C2CC(=O)NC(SC)=C2C#N)c1 (centres undefined),cell count,[1],662
same,inhibition,[1],-9.6% (inactive)
same,inhibition of aggregation,[2],-13.5% (inactive)
same,nuclei count,[2],114%
same,inhibition,[3],-23.1% (inactive)
same,nuclei count,[3],117%
same,fluorescence slope,[4],-0.529 (inactive)
same,NADPH fluorescence slope,[5],-3.6e-05 (inactive)
same,slope,[6],0.00545 (inactive)
same,inhibition,[7],8.75% (inactive)
same,inhibition,[8],29% (inactive)
COCCN(C(=O)CNC(=O)c1ccco1)C(C(=O)NC1CCCCC1)c1cccc(OC)c1 (centres undefined),cell count,[1],650
same,inhibition,[1],-9.5% (inactive)
same,inhibition of aggregation,[2],15.9% (inactive)
same,nuclei count,[2],104%
same,inhibition,[3],37% (inactive)
same,nuclei count,[3],101%
same,fluorescence slope,[4],-0.444 (inactive)
same,NADPH fluorescence slope,[5],-2e-05 (inactive)
same,slope,[6],0.00264 (inactive)
same,inhibition,[7],5.23% (inactive)
same,inhibition,[8],36.9% (inactive)
Cc1ccc2c(c1)sc1ncc(NC(=O)c3ccccc3)c(=O)n12,cell count,[1],324
same,inhibition,[1],2.1% (inactive)
same,inhibition of aggregation,[2],-14.3% (inactive)
same,nuclei count,[2],100%
same,inhibition,[3],-27.5% (inactive)
same,nuclei count,[3],110%
same,fluorescence slope,[4],-0.58 (inactive)
same,NADPH fluorescence slope,[5],6.2e-06 (inactive)
same,slope,[6],0.0047 (inactive)
same,inhibition,[7],-16.1% (inactive)
same,inhibition,[8],-38.4% (inactive)
CCc1nnc(NC(=O)CCC(=O)Nc2ccccc2)s1,cell count,[1],554
same,inhibition,[1],7.2% (inactive)
same,inhibition of aggregation,[2],-10.2% (inactive)
same,nuclei count,[2],97.2%
same,inhibition,[3],33.2% (inactive)
same,nuclei count,[3],93.4%
same,fluorescence slope,[4],-0.384 (inactive)
same,NADPH fluorescence slope,[5],-6.1e-05 (inactive)
same,slope,[6],0.00537 (inactive)
same,inhibition,[7],9.85% (inactive)
same,inhibition,[8],2.44% (inactive)
CS(=O)(=O)NCc1nnc(SCC(=O)NC2CCCCC2)n1-c1ccc(F)cc1,cell count,[1],820
same,inhibition,[1],-5.5% (inactive)
same,inhibition of aggregation,[2],-0.9% (inactive)
same,nuclei count,[2],111%
same,inhibition,[3],-5.8% (inactive)
same,nuclei count,[3],128%
same,fluorescence slope,[4],-0.388 (inactive)
same,NADPH fluorescence slope,[5],-5.9e-05 (inactive)
same,slope,[6],0.00498 (inactive)
same,inhibition,[7],16.2% (inactive)
same,inhibition,[8],26.3% (inactive)
Cc1cc(C)c(C#N)c(SCC(=O)Nc2ccc(S(=O)(=O)Nc3onc(C)c3C)cc2)n1,cell count,[1],607
same,inhibition,[1],2.9% (inactive)
same,inhibition of aggregation,[2],3.9% (inactive)
same,nuclei count,[2],103%
same,inhibition,[3],-59.1% (inactive)
same,nuclei count,[3],122%
same,fluorescence slope,[4],-0.448 (inactive)
same,NADPH fluorescence slope,[5],1.9e-05 (inactive)
same,slope,[6],0.00553 (inactive)
same,inhibition,[7],9.61% (inactive)
same,inhibition,[8],24.3% (inactive)
Cc1cc(C)n2nc(SCc3nc4ccccc4[nH]3)nc2n1,cell count,[1],789
same,inhibition,[1],-6.3% (inactive)
same,inhibition of aggregation,[2],-29.8% (inactive)
same,nuclei count,[2],103%
same,inhibition,[3],-21.3% (inactive)
same,nuclei count,[3],117%
same,fluorescence slope,[4],-0.568 (inactive)
same,NADPH fluorescence slope,[5],8.8e-06 (inactive)
same,slope,[6],0.00609 (inactive)
same,inhibition,[7],-26.2% (inactive)
same,inhibition,[8],-34.6% (inactive)
